Test results taken from ChEMBL document CHEMBL3988442, “University of Dundee, Small-Polar-MMV Screening Library” (2021).

Target: T1, Arginase-2, mitochondrial (Homo sapiens) (UniProt P78540)
T1 sequence (whole entry): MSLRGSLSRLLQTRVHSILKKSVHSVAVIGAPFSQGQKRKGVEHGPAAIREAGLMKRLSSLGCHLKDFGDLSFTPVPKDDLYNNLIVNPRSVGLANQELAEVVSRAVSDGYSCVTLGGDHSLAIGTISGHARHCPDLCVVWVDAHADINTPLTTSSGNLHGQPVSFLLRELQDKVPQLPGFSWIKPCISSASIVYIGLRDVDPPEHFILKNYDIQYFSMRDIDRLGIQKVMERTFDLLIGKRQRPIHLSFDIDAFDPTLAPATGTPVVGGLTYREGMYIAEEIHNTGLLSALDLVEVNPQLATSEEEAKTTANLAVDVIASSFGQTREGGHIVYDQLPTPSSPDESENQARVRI
Test: in vitro enzyme assay to detect the production of urea directly proportional to the activity of Arginase II
Type: functional
Set-up: scale not given: in the data most compounds retested in dose-response had high values
Conditions: 33.3 µM

| Compound | Percent Effect [%] |
| --- | --- |
| O=C(Cn1cnnn1)N1CCCCC1Cn1cccn1 (stereo not given) | -3.04 |
| O=C(NCC1CC1)C1=NOC2(CCN(Cc3ccc4c(c3)OCO4)C2)C1 (stereo not given) | -50.4 |
| O=C(NC[C@@H]1CCCN1)c1cc(COc2cccc(C(F)(F)F)c2)[nH]n1 | 21.6 |
| CO[C@H]1CN(C(=O)c2ccc3oc(C)cc3c2)CC[C@@]12CCCO2 | -0.696 |

Target: T2, Proteasome subunit beta (Trypanosoma cruzi) (UniProt O96673)
T2 sequence (whole entry): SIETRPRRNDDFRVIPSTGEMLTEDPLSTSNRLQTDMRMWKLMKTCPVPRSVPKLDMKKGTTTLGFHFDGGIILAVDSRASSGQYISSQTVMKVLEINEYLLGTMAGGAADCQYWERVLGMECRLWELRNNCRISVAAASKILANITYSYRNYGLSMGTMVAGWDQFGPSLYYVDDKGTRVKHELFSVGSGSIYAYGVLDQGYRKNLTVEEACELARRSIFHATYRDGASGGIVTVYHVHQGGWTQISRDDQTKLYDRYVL
Test: Trypanosoma cruzi proteasome chymotrypsin-like activity (TcProtChymo) assay.
Type: functional
Set-up: scale not given: in the data most compounds retested in dose-response had high values
Conditions: 9.37 µM

| Compound | Percent Effect [%] |
| --- | --- |
| Cn1c(NCC(O)c2ccc(F)cc2F)c(C#N)c(=O)n(C)c1=O (stereo not given) | 4.01 |
| CC(CNC(=O)N1CCSCC1)Cc1cccs1 (stereo not given) | 5.83 |
| NC(=O)COc1cccc(C(=O)N2CCCC(n3ccnc3)C2)c1 (stereo not given) | -4.67 |
| CCC(O)CNC(=O)c1coc(COc2ccc3sc(C)nc3c2)n1 (stereo not given) | 0.71 |
| CCNC(=O)N1CCC2(C1)c1ccccc1S(=O)(=O)N2CCC(C)C (stereo not given) | 5.3 |
| Cc1ccc(C(CNCc2cnn(C(C)C)c2)N2CCOCC2)s1 (stereo not given) | 11.1 |
| COc1cccc(C(=O)Nc2cc(CC(C)C)nn2C)c1 | 3.04 |
| Cc1cc(F)ccc1CN1CCCC2(C1)OCCO2 | 6.34 |
| CCN(Cc1ccco1)C(=O)Nc1cc(C(F)(F)F)c[nH]c1=O | 2.79 |
| O=C(c1ccccc1OCC1CC1)N1CCCC(n2ccnc2)C1 (stereo not given) | 10.3 |
| Cn1nc(CNC(=O)NCc2ccc(Cl)cc2)c2c1CCOC2 | -3.83 |
| O=C(NCC(Cc1cccc(F)c1)N1CCCC1=O)c1ccccc1 (stereo not given) | 13.1 |
| CSCC(C)(O)CNC(=O)c1ccc(Br)cc1F (stereo not given) | 2.15 |
| CCN1CCC(c2nc3ccc(NC(C)C)cn3n2)CC1 | 4.48 |
| COc1ccc(Oc2cncc(C3CCCN3C(C)=O)n2)cc1 (stereo not given) | 9.36 |
| CCn1nc(C)c(CNC(=O)c2cn(CCC3CCCCN3)nn2)c1C (stereo not given) | 9.77 |
